# According to PubChem BioAssay:
# Experiment: Plasmodium falciparum growth inhibition, primary screen, strain 3D7, DAPI fluorescence, 100 nL (AID 1184);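 note: parasites grown inside human red blood cells in medium with human serum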
# Conditions: P. falciparum 3D7 growth, 3 d, higher = more signal
row,SMILES,z-score
1,COc1cc2c(cc1O)C(c1ccc(CN3CCCC3)cc1)N(Cc1cccc(OC(F)(F)F)c1)CC2 (configuration not stated),-2.1
2,Cc1c(NC(=O)/C(C#N)=C/c2ccc(Cl)cc2)c(=O)n(-c2ccccc2)n1C,0.468
3,COCCOC(=O)N1C(=O)[C@@]2(c3cc(C#CC4(O)CCCCCC4)ccc31)[C@H](c1ccccc1OCCO)N1[C@H](c3ccccc3)[C@H](c3ccccc3)OC(=O)[C@H]1[C@@H]2C(=O)N1CCCCCCC1,-1.93
4,CN1C(=O)[C@]2(CCS(=O)(=O)c3ccccc3)N=C(c3ccc(OCCCO)cc3)O[C@@H]2c2ccccc21,-2.32
5,CCOC(=O)C1=CC[C@@H](c2ccccc2)N(S(=O)(=O)C[Si](C)(C)C)[C@H]1c1ccccc1,-1.86
6,CCCCN1CC=CC23O[C@@H]4C=CCOC(=O)[C@@H]4[C@H]2C(=O)N(C(CO)C(C)C)[C@@H]3C1=O (some centres not stated),-0.156
7,[N-]=[N+]=NCc1ccccc1C[C@]1(C(=O)N2CCOCC2)N=C(c2ccc(OCCCO)cc2)O[C@H]1c1ccccc1CN=[N+]=[N-],-2.28
8,COCCOC(=O)N1C(=O)[C@@]2(c3cc(C#CC4(O)CCCCCC4)ccc31)[C@H](c1ccc(OCCO)cc1)N1[C@H](c3ccccc3)[C@H](c3ccccc3)OC(=O)[C@H]1[C@@H]2C(=O)N1CCCCCCC1,-2.43
9,COCCOC(=O)N1C(=O)[C@@]2(c3cc(C#Cc4ccc(OC)cc4)ccc31)[C@H](c1ccc(OCCO)cc1)N1[C@H](c3ccccc3)[C@H](c3ccccc3)OC(=O)[C@H]1[C@@H]2C(=O)N1CCCCCCC1,-2.09
10,Cc1ccc(S(=O)(=O)N2[C@@H](c3ccccc3)C(C(=O)O)=CC[C@H]2c2ccc(C#N)cc2)cc1,-1.26
11,COC(=O)Cn1c(C(=O)N(C)C)cc2c1C[C@H]1CN(C(=O)c3ccccc3)[C@@](Cc3ccc(OC)cc3)(C(=O)OC)[C@@H]21,-1.62
12,CCOC(=O)C1=C[C@@H](C(C)(C)C)N(S(=O)(=O)c2ccc(C)cc2)[C@H]1c1ccccc1Cl,-1.65
13,Cc1c(-c2ccc(-c3ccc(Cl)c(Cl)c3)o2)nc(-c2ccccc2)c2c1CO[Si]2(C(C)C)C(C)C,0.962
14,N[C@@H](Cc1ccccc1)Cn1cc(C2(O)CCCCC2)nn1,0.493
15,COC(=O)c1c(CC[C@@H](CO)NC(=O)N[C@@H](Cc2ccccc2)Cn2cc(-c3cncn3C)nn2)oc(C(C)=O)c1C(=O)OC,-2.06
16,C=C(COC)C(=O)CC[C@@H](OC(C)=O)c1ccc(OCCO)cc1,-0.964
17,CCOC(=O)C[C@H]1[C@H](OC(=O)Cc2ccc3c(c2)OCO3)[C@@H](NC(=O)c2ccccc2)c2cc(OCCCO)ccc2N1C(=O)Cc1ccc(OC)cc1,-1.35
18,COC(=O)[C@@]1(Cc2ccc(OC)cc2)[C@H]2c3cc(C(=O)N(C)C)n(Cc4ccsc4Br)c3C[C@H]2CN1C(=O)c1ccccc1,-1.02
19,CN(C)C(=O)[C@]1(Cc2ccccc2)N=C(c2ccc(OCCCO)cc2)O[C@@H]1c1ccccc1,-2.38
20,O=c1cccc(-c2ccccc2C(F)(F)F)o1,1.58
21,COCCOC(=O)N1C(=O)[C@@]2(c3cc(C#CCCO)ccc31)[C@H](c1ccc(O)cc1)N1[C@H](c3ccccc3)[C@H](c3ccccc3)OC(=O)[C@H]1[C@@H]2C(=O)N1CCc2cc(OC)c(OC)cc2C1,-0.0976
22,COCCCNC(=O)[C@@H]1c2ccccc2C(=O)N(Cc2cc(C(F)(F)F)cc(C(F)(F)F)c2)[C@H]1c1ccc(CO)cc1,-1.14
23,CN(C)C(=O)[C@]1(Cc2ccccc2CN=[N+]=[N-])N=C(c2ccc(OCCCO)cc2)O[C@@H]1c1ccccc1N=[N+]=[N-],-1.89
24,C=CC[C@@]12N=C(c3ccc(OCCCO)cc3)O[C@@H]1c1ccccc1N(Cc1ccccc1)C2=O,-2.42
25,COCCOC(=O)N1C(=O)[C@@]2(c3cc(C#CC4(O)CCCCCC4)ccc31)[C@H](c1ccc(OCCO)cc1)N1[C@H](c3ccccc3)[C@H](c3ccccc3)OC(=O)[C@H]1[C@@H]2C(N)=O,-2.02
26,O=C1O[C@H](c2ccccc2)[C@H](c2ccccc2)N2[C@H]1[C@@H](C(=O)N1CCN(c3ncccn3)CC1)[C@]1(C(=O)Nc3ccccc31)[C@H]2c1ccc(O)cc1,-0.976
27,C=CCN1C(=O)[C@]2(O[C@H](CCn3cc([C@H](O)c4ccccc4)nn3)[C@@H]([Si](C)(C)c3ccc(OC)cc3)[C@@H]2C)c2cc(N3C(=O)c4cccc5cccc3c45)ccc21,-2.75
